Screen size: about 5,500 compounds; about 2,000 (36%) were called active. Another 18% or so got no clear call; they are omitted. Rule as the data show it: active = normalized growth mostly below about 0.91 (no sharp cut-off); inconclusive = no clear call, values can overlap the other calls; inactive = mostly above about 0.92. Some of the results follow.
Assay: chemical genetic growth profiling, strain panel (AID 1159580);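 also: tested at 20 µM; growth read once vehicle control cultures reached saturation at 30 °C; 1 = growth at the plate median or of vehicle wells; lower values mean less growth of the strain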
Details: S. cerevisiae deletion strains, growth OD

Measured: normalized growth

CCCCCCCCCCC/C=C\C(C)(C)/C=C\CCCC(=O)O
inactive: locus YAL040C, strain CLN3, hits give low values 1.02 | locus YCL061C, strain MRC1 (second series), hits give low values 1.04 | locus YDR150W, strain NUM1, hits give low values 1.01 | locus YDR363W, strain ESC2, hits give low values 1.04 | locus YER002W, strain NOP16, hits give low values 1.04 | locus YJR075W, strain HOC1, hits give low values 1.02 | locus YMR263W, strain SAP30, hits give low values 1.03 | locus YMR307W, strain GAS1, hits give low values 0.974 | locus YNL128W, strain TEP1, hits give low values 0.996 | locus YNL153C, strain GIM3, hits give low values 0.967 | locus YNL175C, strain NOP13, hits give low values 1.01 | locus YNL197C, strain WHI3, hits give low values 0.985 | locus YNL224C, strain SQS1, hits give low values 1 | locus YNL322C, strain KRE1, hits give low values 1.02 | locus YOR083W, strain WHI5 (second series), hits give low values 0.965 | locus YPL055C, strain LGE1, hits give low values 1.08

From PubChem BioAssay AID1159580 (chemical genetic matrix, 2015)
